Drawing on PubChem BioAssay (NCI), this text covers growth inhibition for 20 compounds.

This is part of a sample that, as a whole, favours compounds with a hit. Of some 79,000 tested, about 15% had one in any assay. Values without a mark were called inactive. Active and inactive are the calls of the source. Cut-off read from the data, not from the text of the source: active = growth inhibition above about 70%; inactive = the rest.

Assay [1] can be described thus: NCI Yeast Anticancer Drug Screen. Data for the rad50 strain (AID 155).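 Note: 0% = growth of vehicle-only cultures of the same strain.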 Conditions: S. cerevisiae rad50 strain growth inhibition; at 50.0 µM; stronger effect = higher value. In a few lines:
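DNA repair mutant yeast, compound exposure, growth read-out; inhibition is taken relative to vehicle.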

Assay [2] in a line: NCI Yeast Anticancer Drug Screen. Data for the mec2-1 strain (AID 157). Conditions: S. cerevisiae mec2-1 strain, at 50.0 µM, stronger effect = higher value. In a few lines: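 Test agents were screened against the mec2-1 yeast strain, with defined DNA repair or cell cycle alteration. Growth was scored as inhibition against vehicle-only controls.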
Assay [3] is described as follows: NCI Yeast Anticancer Drug Screen. Data for the sgs1 mgt1 strain (AID 161).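 Note: 0% = growth of cultures given vehicle only.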 Conditions: S. cerevisiae sgs1 mgt1 strain, at 50.0 µM, stronger effect = higher value. In a few lines: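 Mutant yeast exposed to compound; growth scored against vehicle-only wells.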
The nature of assay [4]: NCI Yeast Anticancer Drug Screen. Data for the cln2 rad14 strain (AID 165).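 Note: 0% = growth equal to vehicle treated cultures.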 Conditions: S. cerevisiae cln2 rad14 strain, at 50.0 µM, stronger effect = higher value. In a few lines:
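Growth of compound-exposed yeast (cln2 rad14 genotype) measured and expressed as inhibition relative to vehicle.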

A short description of assay [5]: NCI Yeast Anticancer Drug Screen. Data for the bub3 strain (AID 167). Conditions: S. cerevisiae bub3 mutant strain, at 50.0 µM, stronger effect = higher value. An outline of the steps:
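In this screen, a yeast mutant lacking normal mitotic checkpoint function is challenged with compound. Relative growth versus vehicle gives the inhibition value.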

The nature of assay [6]: NCI Yeast Anticancer Drug Screen. Data for the mlh1 rad18 strain (AID 175). The settings on record: S. cerevisiae mlh1 rad18 strain growth inhibition; at 50.0 µM; stronger effect = higher value. An outline of the steps: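 In this whole-cell yeast screen, a strain with altered DNA damage repair is challenged with compound, and its growth is measured against matched vehicle-treated controls.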

Regarding `COc1cc(OC)c(OC)cc1/C=C/c1cc[n+](C)c2ccccc12`, the growth inhibition in assay [1] was 9.1%; in assay [2] it was -6.35%; in assay [3] it was 11.6%; in assay [4], -0.8%; in assay [5] it was 4.95%; in assay [6], 8.05%.

Turning to `CC(NC(C)c1ccccc1)c1ccccc1` (stereo not given), the growth inhibition in assay [1] was 6.05%; in assay [2], 0.05%; in assay [3] it was -5.6%; in assay [4], -7.3%; in assay [5] it was 3.3%; in assay [6], -1.35%.

`O=C(Nc1ccc([N+](=O)[O-])cc1)OCc1ccccc1`: the growth inhibition in assay [1] was -14.1%; in assay [2] it was -0.05%; in assay [3], -9.35%; in assay [4], 0.7%; in assay [5], 1.7%; in assay [6] it was -16%.

Turning to `CC(O)(COS(=O)(=O)c1ccccc1)c1ccccc1` (stereo not given), the growth inhibition in assay [1] is -8.1%; in assay [2], 0.7%; in assay [3] it was -8.7%; in assay [4], -14%; in assay [5], 26.7%; in assay [6], -8.4%.

On to `CCCCSc1nc(NCC)nc(NCC)n1`, for which the growth inhibition in assay [1] is 63.6%; in assay [2] it was 38.9%; in assay [3], 67%; in assay [4] it was 27.1%; in assay [5] it was 40.5%; in assay [6], 41.9%.

On to `OC(COc1ccc2ccccc2c1)COc1ccc2ccccc2c1`, for which the growth inhibition in assay [1] is -8.55%; in assay [2], -22.1%; in assay [3] it was -7.85%; in assay [4] it was -16.3%; in assay [5], -11.6%; in assay [6], -5.8%.

Consider `CC(=C/C=C/C=C(C)\C=C\C=C(\C)C(=O)O)/C=C/C=C(/C)C(=O)O`, for which the growth inhibition was 18.1% in assay [1]; -7.95% in assay [2]; 8.65% in assay [3]; 7.75% in assay [4]; 16.4% in assay [5]; 16.9% in assay [6].

Regarding `COC(=O)c1c2c(cc3c1CC1(Cc4cc5c(cc4C1)CCCC5)C3)CCCC2`, the growth inhibition in assay [1] is -6.3%; in assay [2], -16.4%; in assay [3], -21.9%; in assay [4], 12.3%; in assay [5] it was -5.8%; in assay [6], 7.35%.

Consider `O=C1CCC(N2C(=O)C3C4CCC(O4)C3C2=O)C(=O)O1` (stereo not given), for which the growth inhibition in assay [1] is 12.9%; in assay [2], 3%; in assay [3], 13.9%; in assay [4] it was 13.8%; in assay [5] it was 13.8%; in assay [6], 7.85%.

On to `CC(C)CC(=O)OC1=C(OC(=O)CC(C)C)C(=O)C(OC(=O)CC(C)C)=C(OC(=O)CC(C)C)C1=O`, for which the growth inhibition in assay [1] was 36.9%; in assay [2], 15.3%; in assay [3], 39.3%; in assay [4], 29.6%; in assay [5], 7.9%; in assay [6], 25.3%.

With `C=C1C(=O)OC2C1CCC1(C)CC(Br)C(=O)C(C)C21` (stereo not given), the growth inhibition was 1.7% in assay [1]; -1.1% in assay [2]; 13.9% in assay [3]; 2.1% in assay [4]; -5.85% in assay [5]; -4.65% in assay [6].

For `O=C(CCc1cc(O)cc(O)c1)NCCc1cc(O)cc(O)c1`, the growth inhibition in assay [1] was 6.55%; in assay [2], 5.9%; in assay [3], 17.4%; in assay [4] it was 26.4%; in assay [5] it was 8.8%; in assay [6], -46%.

Turning to `CC(=O)N=C1CSc2ccccc2N1C`, the growth inhibition was -1.15% in assay [1]; -7.2% in assay [2]; -7.9% in assay [3]; -40.4% in assay [4]; -15.5% in assay [5]; -8.9% in assay [6].

Regarding `c1csc(-c2nc3sc(-c4cccs4)nc3s2)c1`, the growth inhibition is 3.4% in assay [1]; -9.75% in assay [2]; 1.9% in assay [3]; -18.8% in assay [4]; -16.6% in assay [5]; -2.4% in assay [6].

As for `CCOC(=S)SCC(=O)c1ccc(Br)cc1`, the growth inhibition in assay [1] is 67%; in assay [2], 70.5% (active); in assay [3], 66.8%; in assay [4], -7.5%; in assay [5], 55.2%; in assay [6], 83.5% (active).

For `O=C(Nc1ccccc1)C1(Cl)CCCCC1`, the growth inhibition was 11.7% in assay [1]; -7.35% in assay [2]; -8.7% in assay [3]; -16.9% in assay [4]; -4.7% in assay [5]; 1.8% in assay [6].

Turning to `Cc1ccc(S(=O)(=O)C(C#N)(Cc2c[nH]c3ccccc23)Cc2c[nH]c3ccccc23)cc1`, the growth inhibition in assay [1] was 4.85%; in assay [2], 9.25%; in assay [3], -5.25%; in assay [4], -16.2%; in assay [5], 11.8%; in assay [6], 6.5%.

As to `NC(=O)c1ccccc1C(N)=O`, the growth inhibition in assay [1] was 13.4%; in assay [2], -10.6%; in assay [3], 8.95%; in assay [4], 30.7%; in assay [5] it was -11.8%; in assay [6], -31.9%.

With `CC/C(=N/NC(=O)NN)c1ccc(Cl)cc1`, the growth inhibition is -2.2% in assay [1]; 14.3% in assay [2]; -1.2% in assay [3]; -1.8% in assay [4]; 22.6% in assay [5]; 17.6% in assay [6].

On to `O=C(N/C(=C\c1ccccc1Cl)c1nc2ccccc2[nH]1)c1ccccc1`, for which the growth inhibition in assay [1] was -20.5%; in assay [2], -15.1%; in assay [3], -23%; in assay [4], 10.2%; in assay [5] it was 38.9%; in assay [6], 10%.
